Counter-ions that a name gives are not always drawn.
How the values were obtained:
Test in all cases: Euclidean distance of Cell Painting phenotypic profile (signed KS, 77 features) to DMSO centroid (dimensionless distance); 5 or 10 uM (library dependent); higher = stronger phenotypic change vs DMSO (phenoactivity)
Details in all cases: 48 h
[1] = test system: 786-O
Summary of the method: (§1)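 Harmony extracted 77 features from 20X confocal images (9 fields/well) of stained cells, scoring each as a signed Kolmogorov-Smirnov statistic against same-plate vehicle wells. The cells, five cancer lines and a healthy fibroblast line, had received library compounds for 48 h at 10 or 5 uM depending on library, with 0.1% DMSO final. Phenoactivity is the Euclidean distance from each plate-position-corrected, correlation-weighted, top-dose replicate-averaged profile to the median vehicle profile.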

[2] = test system: A549
Summary of the method: as §1

[3] = test system: DU145
Summary of the method: as §1

[4] = test system: FB
Summary of the method: as §1

[5] = test system: HEPG2
Summary of the method: as §1

[6] = test system: OVCAR4
Summary of the method: as §1

| Structure (SMILES) | Euclidean distance [1] | Euclidean distance [2] | Euclidean distance [3] | Euclidean distance [4] | Euclidean distance [5] | Euclidean distance [6] |
| --- | --- | --- | --- | --- | --- | --- |
| CC(Cc1ccc(O)c(O)c1)C(C)Cc1ccc(O)c(O)c1 (stereo not drawn) [Nordihydroguaiaretic acid (NDGA)] | 1.19 | 0.902 | 1.27 | 1.54 | 1.06 | 0.861 |
| Cc1ncc([N+](=O)[O-])n1CCOC(=O)c1ccccc1 [Metronidazole Benzoate] | 0.984 | 1.41 | 0.885 | 1.58 | 0.486 | 0.922 |
| COc1cc2ncnc(Nc3cccc(Cl)c3F)c2cc1OC(=O)N1CCN(C)C[C@H]1C | 1.15 | 2.05 | 1.72 | 1.4 | 0.691 | 1.33 |
| NNc1nncc2ccccc12 [Hydralazine HCl] | 1.33 | 1.23 | 0.857 | 1.33 | 0.411 | 0.975 |
| CN1CCC(=C2c3ccccc3C=Cc3ccccc32)CC1 [Cyproheptadine hydrochloride] | 0.781 | 1.06 | 1.24 | 1.89 | 2.26 | 0.968 |
| NC(=O)N/N=C/c1ccc([N+](=O)[O-])o1 [Nitrofural] | 1.31 | 0.907 | 1.62 | 1 | 0.466 | 1.22 |
| C/C(=N\NC(=S)N1CCC1)c1ccccn1 | 3.65 | 3.49 | 3.44 | 3.45 | 4.41 | 4.89 |
| O=c1ccc2ccc(OCCCCN3CCN(c4cccc5sccc45)CC3)cc2[nH]1 [Brexpiprazole] | 1.47 | 1.82 | 2.84 | 1.52 | 2.28 | 1.15 |
| CCC[C@H](N[C@@H](C)C(=O)N1[C@H](C(=O)O)C[C@@H]2CCCC[C@@H]21)C(=O)OCC [Perindopril Erbumine] | 1.37 | 0.943 | 1.24 | 0.906 | 1.41 | 0.854 |
| Fc1cc(-c2cccc3ncc(-c4cnn(C5CCNCC5)c4)nc23)cc(F)c1CN1CCOCC1 | 2.09 | 3.31 | 2.11 | 3.84 | 2.39 | 1.28 |
| CC(C)N(CCCNC(=O)Nc1ccc(C(C)(C)C)cc1)C[C@H]1O[C@@H](n2cc(Br)c3c(N)ncnc32)[C@H](O)[C@@H]1O | 0.633 | 1.32 | 1.19 | 1.58 | 1.15 | 0.804 |
| CCOC(=O)[C@H](CCc1ccccc1)N[C@@H](C)C(=O)N(CC(=O)O)C1Cc2ccccc2C1 [Delapril Hydrochloride] | 1 | 1.15 | 0.898 | 1 | 0.353 | 1.06 |
| CC(=O)OCC(=O)[C@@]12N=C(C)O[C@@H]1C[C@H]1[C@@H]3CCC4=CC(=O)C=C[C@]4(C)[C@H]3[C@@H](O)C[C@@]12C [Deflazacort] | 1.27 | 1.84 | 2.48 | 2.04 | 1.58 | 1.7 |
| O=C(Nc1ccncc1)c1cc([N+](=O)[O-])ccc1Cl | 1.2 | 0.794 | 2.19 | 0.879 | 1.09 | 2.04 |
| O=C(O)CSc1nnc(Br)n1-c1ccc(C2CC2)c2ccccc12 [Lesinurad] | 0.529 | 0.673 | 0.762 | 0.983 | 1.61 | 0.826 |
| Cc1cn[nH]c1 [Fomepizole] | 0.803 | 0.542 | 1.4 | 0.868 | 1.97 | 0.897 |
| O=C(O)c1cc(-c2ccccc2)nc2ccccc12 [Cinchophen] | 1.16 | 1.12 | 1.3 | 1.12 | 1.47 | 0.992 |
| CC[C@H](NC(=O)[C@H](C)NC)C(=O)N1C[C@@H](O)C[C@H]1Cc1c(-c2[nH]c3cc(F)ccc3c2C[C@@H]2C[C@H](O)CN2C(=O)[C@H](CC)NC(=O)[C@H](C)NC)[nH]c2cc(F)ccc12 [Birinapant] | 1.15 | 1.08 | 2.69 | 1.06 | 2.95 | 1.97 |
| CNC(=O)c1cnn(-c2nc(N)c3ncn([C@@H]4O[C@H](CO)[C@@H](O)[C@H]4O)c3n2)c1 [Regadenoson] | 0.517 | 0.628 | 0.867 | 1.43 | 1.32 | 0.995 |
| O=C(Nc1cccc2cccnc12)c1ccc(N2C(=O)[C@@H]3[C@H](C2=O)[C@@H]2C=C[C@H]3C2)cc1 [IWR-1-endo] | 1 | 1.06 | 1.39 | 1.64 | 1.53 | 1.54 |
| COc1ccc(NS(=O)(=O)c2ccc(N)cc2)nn1 [Sulfamethoxypyridazine] | 0.978 | 0.771 | 1.02 | 1.64 | 0.55 | 1.05 |
| CN1CCN(CCCN2c3ccccc3Sc3ccc(C(F)(F)F)cc32)CC1 [Trifluoperazine 2HCl] | 2.52 | 2.25 | 1.58 | 2.19 | 3.04 | 1.8 |
| NC(=O)c1ccccc1O [Salicylamide] | 1.39 | 1.58 | 1.56 | 1.4 | 0.71 | 2.3 |
| CCc1cncnc1N1CCN(Cc2nc3ccc(C(F)(F)F)cc3[nH]2)CC1 | 1.03 | 0.742 | 0.956 | 1.1 | 0.883 | 1.13 |

| Structure (SMILES) | Euclidean distance [1] | Euclidean distance [2] | Euclidean distance [3] | Euclidean distance [4] | Euclidean distance [5] | Euclidean distance [6] |
| --- | --- | --- | --- | --- | --- | --- |
| Oc1c(Cl)cc(Cl)c(Cl)c1Cc1c(O)c(Cl)cc(Cl)c1Cl [Hexachlorophene] | 2.16 | 1.62 | 1.19 | 3.31 | 2.53 | 1.64 |
| CC(C)(C)NCC(O)c1ccc(O)c(CO)c1 (stereo not drawn) [Salbutamol] | 1.03 | 0.738 | 1.09 | 0.676 | 0.894 | 0.709 |
| Oc1ccc(-c2nc(-c3ccc(F)cc3)c(-c3ccncc3)[nH]2)cc1 | 1.58 | 0.841 | 1.39 | 1.38 | 2.99 | 2.17 |
| CN1CCN(c2c(F)cc3c(=O)c(C(=O)O)cn4c3c2OCN4C)CC1 [Marbofloxacin] | 0.878 | 0.762 | 0.494 | 1.1 | 1.53 | 0.752 |
| N[C@@H](CC(=O)N1CCn2c(nnc2C(F)(F)F)C1)Cc1cc(F)c(F)cc1F [Sitagliptin phosphate monohydrate] | 0.554 | 0.819 | 1.11 | 0.644 | 0.395 | 0.956 |
| CCCCOc1ccc(OCCCN2CCOCC2)cc1 [Pramoxine HCl] | 1.3 | 0.99 | 1.08 | 0.528 | 0.51 | 1.2 |
| Cc1cnc(C(=O)O)c[n+]1[O-] [Acipimox] | 1.86 | 0.99 | 0.959 | 0.682 | 1.59 | 0.964 |
| NC(=O)c1cnc2[nH]ccc2c1N[C@@H]1[C@@H]2CC3C[C@H]1C[C@@](O)(C3)C2 | 2.3 | 2 | 1.41 | 3.39 | 1.42 | 2.08 |
| N=C(N)NCCC[C@H](N)C(=O)O [L-arginine] | 1.03 | 0.798 | 1.21 | 0.843 | 0.876 | 0.97 |
| COC(=O)Nc1nc2cc(C(=O)c3ccc(F)cc3)ccc2[nH]1 [Flubendazole] | 2.74 | 2.91 | 3.24 | 2.46 | 2.16 | 3.1 |
| CCN(CC)Cc1cc(Nc2ccnc3cc(Cl)ccc23)ccc1O [Amodiaquine hydrochloride] | 2.94 | 2.7 | 1.67 | 3.45 | 2.69 | 2.51 |
| CO[C@H]1C[C@@H]2CC[C@@H](C)[C@@](O)(O2)C(=O)C(=O)N2CCCC[C@H]2C(=O)O[C@H]([C@H](C)C[C@@H]2CC[C@H](n3cnnn3)[C@H](OC)C2)CC(=O)[C@H](C)/C=C(\C)[C@@H](O)[C@@H](OC)C(=O)[C@H](C)C[C@H](C)/C=C/C=C/C=C/1C [Zotarolimus(ABT-578)] | 2.27 | 1.83 | 1.38 | 2.7 | 1.45 | 2.09 |
| CC(C)(C)C(=O)OCOP(=O)(COCCn1cnc2c(N)ncnc21)OCOC(=O)C(C)(C)C [Adefovir Dipivoxil] | 2.81 | 2.71 | 2.07 | 2.73 | 3.97 | 3.18 |
| O=C(O)CNC(=O)c1ncc(-c2cccc(Cl)c2)cc1O [Vadadustat] | 1.08 | 1.97 | 2.71 | 1.67 | 0.8 | 2.35 |
| CC(C)=CCOc1ccc(/C=C/C(=O)c2ccc(OCC=C(C)C)cc2OCC(=O)O)cc1 [Sofalcone] | 1.25 | 1.09 | 0.847 | 1.01 | 0.922 | 1.08 |
| O=C([O-])c1ccccc1O.[Na+] [Sodium salicylate] | 0.657 | 0.529 | 0.888 | 0.714 | 0.709 | 0.92 |
| COc1ccc2c3c1O[C@H]1C[C@@H](O)C=C[C@@]31CCN(C)C2 [Galanthamine] | 0.802 | 1.14 | 0.605 | 0.959 | 0.423 | 0.852 |
| COc1ccc2ccc(=O)oc2c1CC=C(C)C [Osthole] | 1.34 | 0.749 | 0.86 | 1.14 | 0.394 | 0.956 |
| CNC1(C)C2CCC(C2)C1(C)C (stereo not drawn) [Mecamylamine Hydrochloride] | 1.04 | 0.418 | 0.617 | 1.01 | 0.384 | 1.18 |
| CC(C)OC(=O)C(C(=O)OC(C)C)=C1SC=CS1 [Malotilate] | 1.94 | 1.09 | 0.92 | 1.39 | 1.08 | 1.29 |
| c1cc(-c2cnn3cc(-c4ccc(N5CCNCC5)cc4)cnc23)c2cccnc2c1 | 5.15 | 5.05 | 4.45 | 6.55 | 5.9 | 6.68 |
| CC1=C[C@H](O)CC(C)(C)[C@H]1/C=C/C(C)=C/C=C/C(C)=C/C=C/C=C(C)/C=C/C=C(C)/C=C/C1=C(C)C[C@@H](O)CC1(C)C [lutein] | 0.901 | 0.452 | 1.78 | 0.947 | 1.18 | 1 |
| O=C(O)CC(O)(CC(=O)O)C(=O)O [Citric acid] | 0.88 | 0.725 | 1.02 | 0.899 | 0.774 | 0.991 |
| N#Cc1ccc(C(c2ccc(C#N)cc2)n2cncn2)cc1 [Letrozole] | 3.04 | 1.88 | 1.67 | 3.14 | 1.48 | 2.31 |

Reference: the supplement of paper PMC10127200
